For 40 molecules, outcome and AC50 results are on record in PubChem BioAssay (EPA / NIEHS).

Calls of active or inactive are those of the source. The calls were made as follows: active = hit-call score of the fitted dose curve at least 0.9, where 1 is the maximum; inactive = score below 0.9.

Read-out in the experiment: CYP2E1 (gene 1571)
The experiment is described as follows: LTEA_HepaRG_CYP2E1: Life Technologies and Expression Analysis (LTEA) Assay for CYP2E1 using HepaRG (AID 2283485). The conditions noted are these: mRNA level, 48 h; actives raise or lower the signal. As for the experimental part:
LTEA_HepaRG is a cell based, multiplexed-readout assay that uses HepaRG, a human liver cell line, with measurements taken at 48 hours after chemical dosing on a 96-well plate.LTEA_HepaRG_CYP2E1 is one of 102 assay component(s) measured in the LTEA HepaRG cell culture assay. It is a marker of NR mediated metabolism.Data from the assay component LTEA_HepaRG_CYP2E1 was analyzed into 1 endpoint. This assay endpoint, LTEA_HepaRG_CYP2E1, was analyzed with bidirectional fitting relative to DMSO as the negative control and baseline of activity. Using a type of inducible reporter, measures of mRNA induction for gain or loss-of-signal activity can be used to understand regulation of transcription factor activity. To generalize the intended target to other relatable targets, this assay endpoint is annotated to the cyp intended target family, where the subfamily is xenobiotic metabolism.
A total of 1060 chemcials from the ToxCast library were tested in eight-point concentration-response experiments. Cell culture and cytotoxicity assays were conducted at Thermo Fisher Scientific's Custom Services facility (Madison, WI). A single lot of human HepaRG cells (Thermo Fisher Scientific, Frederick, MD) was used for the cell culture experiments. 96-well format collagen type I coated plates of human HepaRG cells were prepared using established methods. Briefly, cryopreserved HepaRG cells were thawed, plated at a density of approximately 100,000 cells/well in HepaRG Thaw, Plate, and General Purpose media (HPRG770, Thermo Fisher Scientific), and incubated for 48 hours. 0.5% DMSO was selected as vehicle control to balance the requisite need of DMSO in HepaRG cultures to maintain differentiation (for example, baseline metabolism, proportions of hepatocytes vs. cholangiocytes), while enabling further hepatic receptor pathway activation (for example, PXR and CAR) in response to chemical exposure. 48 hours after plating, the culture medium was replaced with HepaRG Serum-Free Incudtion Media. Cells were exposed to each test chemical in duplicate and maintained in CO2 incubators for another 48 hours. Chemical plates were thawed to room temperature and 200x concentrations of treatment groups were prepared. 8-point conentration-reponse curves were made with the highest exposure at 100 uM, followed by half-log dilutions, all in 0.5% DMSO. Each test plate contained variouse controls, induction positive controls (1mM phenobarbital), cytotoxicity positive controls ([…] aflatoxin B1), vehicle controls (0.5% DMSO), and total lysis controls (0.5% DMSO). Cell morphology images were taken using an Essen IncuCyte FLR automated microscope, with six 96-well plates imaged in about 24 minutes. Images were captured and exported and JPEG files. Spent culture media was transfered to black-well plates for the LDH assay, and remaining media was sorted at -80 C for later use. Cells were treated with RLT buffer and frozen until shipped for gene expression analysis. Total RNA was isolated from the cell suspension in 75 uL of Buffer RLT (Qiagen, Germantown, MD 20874) by Quintiles/Expression Analysis (Durham, NC) using a custom isolation procedure. Total RNA from each plate well was transferred to a preamplification plate. Fluidigm's 96.96 Dynamic ArrayTM (Fluidigm, Amsterdam, the Netherlands) technology was used for gene expression analyses by quantitative reverse transcription polymerase chain reaction (qRT-PCR, performed by Quintiles/Expression Analysis, Durham, NC)89. Standard TaqManTM Assays (Applied Biosystems/ThermoFisher Scientific, Foster City, CA) were used to assess the expression of 93 genes selected based on their selectivity and sensitivity to important hepatic receptors known to be modulated by environmental chemicals; importance in human hepatocyte functionality; and hepatotoxicity. […]
`C[C@]12C=CC(=O)C=C1CC[C@H]1[C@@H]3C[C@@H](O)[C@](O)(C(=O)CO)[C@@]3(C)C[C@H](O)[C@@]12F`: the call was inactive.

As a reminder, the AC50 is the midpoint of the concentration-response curve, whichever way the signal moves. Take `Cc1nc(-c2ccccn2)ncc1C(=O)Nn1cc(C)c2cc(F)ccc21`: the AC50 is 24.3 µM (active).

As to `NC(=O)N(O)[C@@H]1COc2cc(OCc3ccccc3)ccc21`, the AC50 was 50 µM (active).

As to `CCn1nc(C)c2c1C(=O)NCC(c1ccc(O)cc1)=N2`, the call was inactive.

For `NC(=O)NN=Cc1ccc([N+](=O)[O-])o1`, the AC50 is 19 µM (active).

Turning to `CC(C)CC(C)O` (stereo not given), the molecule was classed as inactive.

For the molecule `CCCc1ccccc1`, the molecule was called inactive.

In the case of `Cn1c(=O)c2[nH]cnc2n(C)c1=O`, the result was inactive.

In the case of `O=C(O)c1cccc(C(=O)O)c1`, the molecule was called inactive.

`c1ccc2ncccc2c1`: the molecule was classed as inactive.

As for `CC(C)CCCCCCOC(=O)C1CCCCC1C(=O)OCCCCCCC(C)C` (stereo not given), the molecule was called inactive.

`Cc1ncc([C@@H](CCCCCCc2ccc3c(n2)NCCC3)CC(=O)O)cn1`: the AC50 was 50 µM (active).

`Nc1ccn([C@@H]2O[C@H](CO)[C@@H](O)[C@@H]2O)c(=O)n1`: the molecule was called inactive.

Consider `CCCCC(CC)C(=O)OCCOCCOCCOC(=O)C(CC)CCCC` (stereo not given), for which the molecule was called inactive.

Regarding `OC(Cn1cncn1)(Cn1cncn1)c1ccc(F)cc1F`, the call was inactive.

For `CC1(C)C(=O)N(Cl)C(=O)N1Cl`, the result was inactive.

With `NNC(=O)c1ccncc1`, the molecule was classed as inactive.

`CCCOc1ccc(S(=O)(=O)N2CCN(CC)CC2)cc1-c1nc2c(CC)n(Cc3ccccn3)nc2c(=O)[nH]1`: the AC50 is 4.54 µM (active).

As to `O=S(=O)(O)c1ccc(N=Nc2c(O)ccc3cc(S(=O)(=O)O)ccc23)cc1`, the result was inactive.

Take `O=C(O)c1ccc2c(c1)nc(C(=O)NC1CCN(C3CC3)CC1)n2Cc1cc(-c2ccc(Cl)s2)on1`: the molecule was classed as inactive.

For `OC[C@H]1O[C@@](CO)(O[C@H]2O[C@H](CO)[C@@H](O)[C@H](O)[C@H]2O)[C@@H](O)[C@@H]1O`, the result was inactive.

As to `CCCCCCCCCC`, the molecule was classed as inactive.

`CCN(CC)C(=S)SSC(=S)N(CC)CC`: the molecule was called inactive.

Regarding `O=C(O)c1cccc(C[C@@H]2COc3ccc(OCc4nc5cc(F)ccc5s4)cc3[C@@H]2O)c1`, the AC50 is 71.7 µM (active).

Consider `C=CN1CCCC1=O`, for which the molecule was classed as inactive.

Regarding `CCc1cccc(CC)c1N`, the result was inactive.

Regarding `CCc1ccc(O)c(C(C)(C)C)c1`, the call was inactive.

For the molecule `COCc1nnc(-c2ccc[n+]([O-])c2)n1-c1c(Cl)c(Cl)cc2[nH]c(=O)c(=O)[nH]c12`, the result was inactive.

Consider `CCCCCCCCCCCCCCCCOS(=O)(=O)O`, for which the concentration at half-maximal activity (AC50) is 38.5 µM (active).

As for `O=C(NO)C1(NS(=O)(=O)c2ccc(Oc3ccc(F)cc3)cc2)CCOCC1`, the AC50 is 54.4 µM (active).

Take `OC[C@H]1O[C@@H]2O[C@H]3[C@H](O)[C@@H](O)[C@@H](O[C@H]4[C@H](O)[C@@H](O)[C@@H](O[C@H]5[C@H](O)[C@@H](O)[C@@H](O[C@H]6[C@H](O)[C@@H](O)[C@@H](O[C@H]7[C@H](O)[C@@H](O)[C@@H](O[C@H]1[C@H](O)[C@H]2O)O[C@@H]7CO)O[C@@H]6CO)O[C@@H]5CO)O[C@@H]4CO)O[C@@H]3CO`: the result was inactive.

As for `c1ccc2c(c1)-c1cccc3c1c-2cc1ccccc13`, the half-maximal activity concentration (AC50) was 14.7 µM (active).

Regarding `CCCCCCOC(=O)CC(CC(=O)OCCCCCC)(OC(=O)CCC)C(=O)OCCCCCC`, the result was inactive.

For the molecule `OCC(CO)(CO)CO`, the call was inactive.

As to `O=S1(=O)CCCO1`, the outcome was inactive.

As to `C[C@@H](Oc1ccc(CNC(=O)c2cccnc2Oc2ccc3c(c2)OCO3)c(F)c1)C(=O)O`, the result was inactive.

Consider `CC(=O)c1ccccc1`, for which the call was inactive.

`OC(CCl)CCl`: the outcome was inactive.

With `CC(C)c1nnc2ccc(-c3ocnc3-c3cc(F)ccc3F)cn12`, the AC50 was 22.2 µM (active).

For `CC(C)C(=O)Nc1ccc([N+](=O)[O-])c(C(F)(F)F)c1`, the AC50 was 43.9 µM (active).
